Source: PubChem BioAssay
In the library only some 2.9% were active in any assay of this set; here they are far more common.
LDHA block: qHTS assay for inhibitors of human lactate dehydrogenase; 480,000 tested, 0.15% active; L-lactate dehydrogenase A chain (Homo sapiens), P00338; activity change, % (values are at about 110 or 230 µM); AID 1347041, 2019; purified LDHA, NADH/diaphorase-resazurin fluorescence; stronger effect = lower value; in the data active = activity change below about -30%; inconclusive = mostly about -25% to -30%;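 also: plate controls were DMSO wells for no effect and wells without enzyme for full effect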
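Human LDH5 at 2 nM final in Tris HCl pH 7.4 with 0.06 mM NADH and 0.2 mM pyruvate, reacted 5 minutes at room temperature. Remaining NADH coupled via diaphorase/resazurin; resorufin fluorescence read at 0 and 20 minutes, normalized to enzyme-free and DMSO wells.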
p53 reactivator: qHTS assay for re-activators of p53 using a Luc reporter; Potency, µM (top dose mostly 92.2 µM), inactives show at the highest dose activity change, positive = activation, most hits filed as activators; AID 504706, 2011; H1299 p53-A138V BP100-luciferase reporter, luminescence, 24 h; 320,000 tested, 0.063% active; also: potency is read from the fitted curve at half-maximal effect; % of control where 0% means no effect; nearly all actives have a fitted effect of over 45% in size
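H1299 (p53-null), stable ts p53-A138V + BP100-Luc; 1000 cells/well, Opti-MEM/10% FBS; cpd 4 pt, 1:5; 24 h, 37 deg C, 5% CO2; detection reagent 10 min RT; luminescence.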
GLP1R cytotox: qHTS of GLP-1 Receptor Inverse Agonists: Cytotox Screen | Potency, µM (doses to about 38.3 µM), for inactives: at the highest dose activity change, negative = inhibition, most hits filed as inhibitors | 410,000 tested, 0.13% active | HEK293 cAMP-luciferase reporter cells, luminescence, 24 h;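 also: loss of luciferase light is scored as toxicity; potency is read from the fitted curve at half-maximal effect; % is scaled to controls: 0 for no effect and ±100 for the full control effect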
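Seeding density was 200 cells/uL; after overnight-length (12 h) culture, 23 nL compounds went on for 24 h at 37 °C. Readout used a luciferase detection reagent, luminescence taken after 12 min at room temperature.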
GLP1R ag: qHTS of GLP-1 Receptor Agonists | Glucagon-like peptide 1 receptor (Homo sapiens), P43220 | HEK293 GLP-1R CRE-luciferase, luminescence, 4-6 h; cells express a hypersensitive GLP-1R form | Potency, µM (highest dose often 45.6 µM), inactives show top-dose activation, usual class: activators | 380,000 tested, 0.007% active; also: potency is read from the fitted curve at half-maximal effect; % of control where 0% means no effect
Target sequence (P43220 whole entry, looked up): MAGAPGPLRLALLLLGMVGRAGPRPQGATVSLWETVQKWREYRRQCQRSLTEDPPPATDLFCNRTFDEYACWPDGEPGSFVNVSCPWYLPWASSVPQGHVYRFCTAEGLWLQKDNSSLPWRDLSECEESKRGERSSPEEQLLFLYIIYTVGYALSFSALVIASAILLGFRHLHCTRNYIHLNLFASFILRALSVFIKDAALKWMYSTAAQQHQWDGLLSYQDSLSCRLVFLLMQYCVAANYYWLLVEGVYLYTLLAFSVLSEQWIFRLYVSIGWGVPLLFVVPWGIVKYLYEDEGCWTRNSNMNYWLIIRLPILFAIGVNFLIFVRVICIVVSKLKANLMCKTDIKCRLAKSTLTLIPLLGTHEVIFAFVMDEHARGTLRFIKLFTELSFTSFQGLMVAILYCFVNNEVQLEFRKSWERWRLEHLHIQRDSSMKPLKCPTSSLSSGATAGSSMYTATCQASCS
ClpP mod: qHTS Assay for Activators of ClpP | ATP-dependent Clp protease proteolytic subunit (Bacillus subtilis (strain 168)), P80244 | purified B. subtilis ClpP, FRET peptide cleavage, 20 min | Potency, µM (titrated, usually from 57.5 µM), inactives show at the highest dose activity change, negative = active | 340,000 tested, 1.9% active; active = well fitted falling curve with a large enough effect; inconclusive = small, poorly fitted or top-dose-only effect; inactive = no such curve, though single readings can be large or run the other way; also: potency is read from the fitted curve at half-maximal effect; the source files actives as falling curves though it sought activators and does not explain the sign; nearly all actives have a fitted effect of over 65% in size
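Purified B. subtilis ClpP, 10 microg/mL final in Tris/HCl pH8 with KCl, BSA, glycerol and Tween-20, cleaved an Abz/nitrotyrosine-quenched decapeptide. Fluorescence (ex 320, em 430) was read at 0 and 20 min at room temperature. Delta was normalized to 5.8 microM ADEP and DMSO/no-enzyme controls.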
GLP1R inv ag: qHTS of GLP-1 Receptor Inverse Agonists (Inhibition Mode); Glucagon-like peptide 1 receptor (Homo sapiens), P43220; HEK293 GLP-1R CRE-luciferase, luminescence, 24 h; GLP-1R form is constitutively active; Potency, µM (highest dose often 38.3 µM), for inactives: top-dose activity change, negative = inhibition, most hits filed as inhibitors; 410,000 tested, 1.6% active; AID 624417, 2012; also: potency is read from the fitted curve at half-maximal effect; % is scaled to controls: 0 for no effect and ±100 for the full control effect; nearly all actives have a fitted effect of over 55% in size
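Inverse agonism was detected as reduced cAMP-driven luciferase luminescence after 24 h compound treatment. The cells were HEK293 clones expressing constitutively active human GLP-1R with the reporter. Reporter-only and GPR119 cell lines served as counterscreen controls.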
* hit, by the source's call; ! = not active in a repeat. Unless noted, calls follow the shape of the dose curve; as a rule, active = well fitted curve in the direction sought with a large enough effect; inconclusive = small, poorly fitted or top-dose-only effect, or another doubt; inactive = no such curve, though single readings can be large; an effect the other way counts as inactive or inconclusive.

For O=C(C1CCCCC1)N(Cc1cccnc1)c1nc2c(F)cccc2s1 the results were LDHA block 1, GLP1R cytotox -4%, ClpP mod -3% and GLP1R inv ag 8.9µM*.
Screening COc1ccc(S(=O)(=O)N(Cc2ccccc2)c2ccccc2C(=O)Nc2ccccc2C(=O)NCc2ccco2)cc1 returned LDHA block -1, p53 reactivator 1%, GLP1R cytotox 84%, GLP1R ag -6%, ClpP mod 22µM* and GLP1R inv ag inconclusive.
For CC(C)(C)C(c1nc2ccccc2[nH]1)n1c(-c2ccco2)nc2ccccc21 (configuration not stated) the results were LDHA block -6, GLP1R cytotox -2%, ClpP mod 3% and GLP1R inv ag 26%.
COc1ccc(CSCC(=O)N/N=C/c2ccc(OCC(=O)N3CCCCC3)cc2)cc1 was read as LDHA block -1, p53 reactivator -11%, GLP1R cytotox -10%, GLP1R ag 14%, ClpP mod -1% and GLP1R inv ag 9%.
Screening CCc1ccc(-n2nc(CO)c(C(=O)NCc3ccccn3)n2)cc1 returned LDHA block 2, GLP1R cytotox -9%, ClpP mod 14µM* and GLP1R inv ag 15%.
`CCC(=O)NC(=S)Nc1ccc(NC(=O)COc2ccc([N+](=O)[O-])cc2)cc1` gave LDHA block -2, p53 reactivator -2%, GLP1R cytotox -18%, GLP1R ag -3%, ClpP mod 2% and GLP1R inv ag 1%.
Screening COc1ccc(C(=O)NC2CC2)cc1OC1CCN(Cc2ccc(F)cc2Cl)CC1 returned LDHA block 4, GLP1R cytotox inconclusive, GLP1R ag -5%, ClpP mod -2% and GLP1R inv ag 10µM*.
`O=S(=O)(c1cccc(Cl)c1)N1CCN(c2nc(-c3cccs3)nc3ccccc23)CC1` gave LDHA block -4 and ClpP mod 14µM*!.
For CCOC(=O)N/N=C/c1cn(CCCOc2ccc(C)cc2)c2ccccc12 the results were LDHA block 0, p53 reactivator 6%, GLP1R cytotox -1%, GLP1R ag 9%, ClpP mod -3% and GLP1R inv ag inconclusive.
For CCCCNc1nc2c(S(=O)(=O)c3ccc(C)c(C)c3)nnn2c2ccsc12 the results were LDHA block 0, GLP1R cytotox 4%, ClpP mod 28µM* and GLP1R inv ag 64%.
For CC(NC(=O)Cc1cccs1)C1CCCO1 (configuration not stated) the results were LDHA block 12.
Screening CCCN(CC1CC1)c1oc(-c2ccc(Cl)cc2)nc1C#N returned LDHA block -2.
For Oc1ccc(Br)cc1/C=N/NC(=S)NCCc1ccccc1 the results were LDHA block -9, p53 reactivator 11%, GLP1R cytotox 39%, GLP1R ag 18% and GLP1R inv ag inconclusive.
`O=C(c1ccc(F)cc1)N1CCCC(C(=O)N2CCN(c3ccccc3)CC2)C1` (configuration not stated) gave LDHA block -14, p53 reactivator 1%, GLP1R cytotox 18%, GLP1R ag 12%, ClpP mod 28µM* and GLP1R inv ag 2%.
COc1ccccc1-n1cnnc1SCC(=O)N1CCN(S(=O)(=O)c2ccccc2)CC1 was read as LDHA block -3, p53 reactivator -12%, GLP1R cytotox -1%, GLP1R ag -4%, ClpP mod -1% and GLP1R inv ag -2%.
For O=C(NCc1cnc2ccccn12)C1CCC(=O)N(Cc2ccccc2F)C1 (configuration not stated) the results were LDHA block -3, p53 reactivator -4%, GLP1R cytotox 3%, GLP1R ag -4%, ClpP mod 32µM* and GLP1R inv ag 7%.
